Test results as given in PubChem BioAssay (Tox21).
Records with an inconclusive call do not appear. The source made the active and inactive calls. Unless noted, calls follow the shape of the dose curve; as a rule, active = well fitted curve in the direction sought with a large enough effect in the repeat runs; inconclusive = weak or mixed curves; inactive = no such curve, though single readings can be large; an effect the other way counts as inactive or inconclusive.

Tests used:
[1] = qHTS assay for small molecule agonists of the p53 signaling pathway (AID 651631; calls by dose curve; also: % is scaled to controls: 0 for no effect and ±100 for the full control effect; nearly all actives have a fitted effect of over 15% in size)
In short: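 Stably transfected HCT-116 cells (beta-lactamase behind p53 response elements) get compounds after a 5 h settling period; 16 h later at 37 °C, FRET substrate is loaded and fluorescence read after 2 h.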

[2] = qHTS assay for small molecules that induce genotoxicity in human embryonic kidney cells expressing luciferase-tagged ATAD5 (AID 651632); also: % is scaled to controls: 0 for no effect and ±100 for the full control effect; nearly all actives have a fitted effect of over 15% in size
In short: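 DMSO vehicle served as the control. HEK293T reporter cells, 16 hr at 37C, then 30 min Amplite at room temperature; ATAD5 induction is measured as luciferase activity.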

[3] = qHTS assay for small molecule agonists of the p53 signaling pathway - cell viability (AID 651633; calls by dose curve;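 also: p53RE-bla HCT reporter cells with a stable beta-lactamase p53 reporter; series mostly up to about 83 µM; % is scaled to controls: 0 for no effect and ±100 for the full control effect; nearly all actives have a fitted effect of over 30% in size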)
In short: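 p53RE-bla cells were treated with compound for 16 hours at 37 C. Cytotoxicity was then measured as CellTiter-Glo luminescence after 30 min at room temperature.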

[4] = qHTS assay for small molecules that induce genotoxicity in human embryonic kidney cells expressing luciferase-tagged ATAD5 - cell viability (AID 651634; calls by dose curve; also: % is scaled to controls: 0 for no effect and ±100 for the full control effect; nearly all actives have a fitted effect of over 25% in size)
In short: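 Here HEK293T cells with the ATAD5 luciferase reporter are incubated with test compounds for 15.5 hr, and cytotoxicity is then gauged by measuring protease activity in live cells using fluorescence.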

[5] = qHTS assay for small molecule disruptors of the mitochondrial membrane potential - cell viability (AID 720634; calls by dose curve;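 also: human HepG2 liver cancer cells; series mostly up to about 83 µM; % is scaled to controls: 0 for no effect and ±100 for the full control effect; nearly all actives have a fitted effect of over 20% in size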)
In short: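 Viability of HepG2 cells is scored from ATP content by luminescence; cells are exposed to compound for 1 hr at 37 C and 5% CO2, then dosed with m-MPI dye before the CellTiter-Glo reagent.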

[6] = qHTS assay to test for compound auto fluorescence at 590 nm (red) in HepG2 cells (AID 720674); also: % is scaled to controls: 0 for no effect and ±100 for the full control effect
In short: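 HepG2 cells, 2,000 per well in MEM with 10% FBS, attached overnight at 37 C, then got 23 nL compound or DMSO. After 1 hr at 37 C, 5% CO2, red fluorescence was read at 540/590 nm against Rose Bengal sodium as reference.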

[7] = qHTS assay to test for compound auto fluorescence at 535 nm (green) in HepG2 cells (AID 720675); also: % is scaled to controls: 0 for no effect and ±100 for the full control effect
[8] = qHTS assay to test for compound auto fluorescence at 460 nm (blue) in HEK293 cells (AID 720678); also: % is scaled to controls: 0 for no effect and ±100 for the full control effect
In short: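 HEK293 cells (2,000/well, medium with 10% dialyzed FBS) attached 4-5 hr, then exposed to compound overnight at 37C, 5% CO2. Blue fluorescence read at 405/460 nm, with triamterene as reference fluorophore.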

[9] = qHTS assay to test for compound auto fluorescence at 590 nm (red) in HEK293 cells (AID 720679); also: % is scaled to controls: 0 for no effect and ±100 for the full control effect
In short: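 HEK293 cells (2,000/well, 10% dialyzed FBS) attached 4-5 hr, then dosed with compound or DMSO and incubated overnight at 37C, 5% CO2. Red fluorescence read at 540/590 nm, Rose Bengal sodium as reference fluorophore.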

[10] = qHTS assay to test for compound auto fluorescence at 535 nm (green) in HEK293 cells (AID 720680); also: % is scaled to controls: 0 for no effect and ±100 for the full control effect
[11] = qHTS assay to test for compound auto fluorescence at 460 nm (blue) in HEK293 cell free culture (AID 720681); also: % is scaled to controls: 0 for no effect and ±100 for the full control effect
In short: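 Compounds were added to cell-free DMEM with 10% FBS and fluorescence read directly. The blue channel used 405 nm excitation and 460 nm emission, with triamterene as the reference fluorophore.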

[12] = qHTS assay to test for compound auto fluorescence at 535 nm (green) in HEK293 cell free culture (AID 720682); also: % is scaled to controls: 0 for no effect and ±100 for the full control effect
In short: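 Using fluorescein as calibrant, autofluorescence was quantified at 485/535 nm in cell-free DMEM containing 10% FBS after pintool addition of compound or vehicle.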

[13] = qHTS assay to test for compound auto fluorescence at 590 nm (red) in HEK293 cell free culture (AID 720683); also: % is scaled to controls: 0 for no effect and ±100 for the full control effect
In short: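 Cell-free wells of DMEM with 10% FBS received compound, and intrinsic fluorescence was read at excitation/emission 540/590 nm. Values expressed as equivalence to Rose Bengal sodium.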

[14] = qHTS assay to test for compound auto fluorescence at 590 nm (red) in HepG2 cell free culture (AID 720684); also: % is scaled to controls: 0 for no effect and ±100 for the full control effect
In short: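 Rose Bengal sodium served as the reference for red signal. Test compounds were dispensed into serum-containing MEM (10% FBS) without cells, and plates were read at 540/590 nm.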

[15] = qHTS assay to test for compound auto fluorescence at 460 nm (blue) in HepG2 cell free culture (AID 720685); also: % is scaled to controls: 0 for no effect and ±100 for the full control effect
In short: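 Cell-free plates of MEM plus 10% FBS received 23 nL compound or DMSO vehicle; blue-channel (405/460 nm) intensity scored against triamterene as reference fluorophore.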

[16] = qHTS assay to test for compound auto fluorescence at 535 nm (green) in HepG2 cell free culture (AID 720686); also: % is scaled to controls: 0 for no effect and ±100 for the full control effect
[17] = target: Glucocorticoid receptor (Homo sapiens) (UniProt P04150); experiment: qHTS assay to identify small molecule antagonists of the glucocorticoid receptor (GR) signaling pathway (AID 720692; active = well fitted inhibition curve with a large enough effect in the signal ratio in the repeat runs, not every such curve was filed as active; the % refers to the signal ratio; also: % is scaled to controls: 0 for no effect and ±100 for the full control effect)
In short: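 In a 1536-well cell format, compounds were added 4 h after seeding GR-bla HeLa cells, together with dexamethasone at 5 nM final; reporter activity was measured by FRET-substrate fluorescence following 18 h at 37 C.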

[18] = qHTS assay to test for compound auto fluorescence at 460 nm (blue) in HepG2 cells (AID 720687); also: % is scaled to controls: 0 for no effect and ±100 for the full control effect
In short: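 HepG2 cells in MEM with 10% FBS, attached overnight at 37 C, were exposed to compound or DMSO for 1 hr at 37 C, 5% CO2. Blue fluorescence was read at 405/460 nm, with triamterene as reference fluorophore.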

[19] = target: Glucocorticoid receptor (Homo sapiens) (UniProt P04150); experiment: qHTS assay to identify small molecule agonists of the glucocorticoid receptor (GR) signaling pathway (AID 720691; active = well fitted activation curve with a large enough effect in the signal ratio in the repeat runs, not every such curve was filed as active; the % refers to the signal ratio; also: % is scaled to controls: 0 for no effect and ±100 for the full control effect)
In short: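 Compounds in DMSO, alongside positive controls, were added to GR-bla HeLa reporter cells and incubated 18 h at 37 C; GRE-driven beta-lactamase was detected by fluorescence after 2 h with FRET substrate at room temperature.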

[20] = qHTS assay for small molecule disruptors of the mitochondrial membrane potential (AID 720635); also: potency is read from the fitted curve at half-maximal effect
In short: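 HepG2 cells exposed to compound 1 hr at 37C, then Mito-MPS dye 30 min. Ratio read of aggregate (540/590 nm) versus monomer (490/535 nm) fluorescence.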

Glucocorticoid receptor (Homo sapiens), sequence (P04150 whole entry, looked up): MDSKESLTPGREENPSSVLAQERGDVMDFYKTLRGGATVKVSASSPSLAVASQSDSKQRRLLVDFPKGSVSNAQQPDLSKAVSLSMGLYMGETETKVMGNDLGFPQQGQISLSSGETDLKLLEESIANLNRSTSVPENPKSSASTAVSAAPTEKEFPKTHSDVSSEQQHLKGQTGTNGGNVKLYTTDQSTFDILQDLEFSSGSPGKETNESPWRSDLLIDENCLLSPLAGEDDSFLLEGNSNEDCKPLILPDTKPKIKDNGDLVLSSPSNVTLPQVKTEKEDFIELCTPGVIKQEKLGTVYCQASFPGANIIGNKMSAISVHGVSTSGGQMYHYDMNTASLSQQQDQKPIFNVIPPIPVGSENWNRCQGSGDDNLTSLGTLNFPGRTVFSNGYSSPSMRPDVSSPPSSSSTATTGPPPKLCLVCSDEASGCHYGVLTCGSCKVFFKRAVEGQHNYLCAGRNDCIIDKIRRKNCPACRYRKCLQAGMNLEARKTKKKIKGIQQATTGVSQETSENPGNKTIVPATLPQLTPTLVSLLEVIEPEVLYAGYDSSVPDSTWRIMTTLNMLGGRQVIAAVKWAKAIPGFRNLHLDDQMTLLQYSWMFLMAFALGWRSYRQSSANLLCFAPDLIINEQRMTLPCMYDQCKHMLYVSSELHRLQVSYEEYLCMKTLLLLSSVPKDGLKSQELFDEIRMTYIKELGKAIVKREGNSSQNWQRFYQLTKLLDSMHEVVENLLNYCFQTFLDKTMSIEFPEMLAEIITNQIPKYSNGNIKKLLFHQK

OC(CCN1CCCCC1)(c1ccccc1)c1ccccc1
inactive: outcome [1] | outcome [2] | outcome [3] | Potency [4] | outcome [5] | outcome [6] | outcome [7] | outcome [8] | outcome [9] | outcome [10] | outcome [11] | outcome [12] | outcome [13] | outcome [14] | outcome [15] | outcome [16]

NC(=O)NNC(N)=O
inactive: outcome [1] | outcome [2] | outcome [3] | Potency [4] | outcome [5] | outcome [6] | outcome [7] | outcome [8] | outcome [9] | outcome [10] | outcome [11] | outcome [13] | outcome [14] | outcome [15] | outcome [17]

CCCCOC(=O)C(C)OC(=O)CCC (stereo unspecified)
inactive: outcome [1] | outcome [2] | outcome [3] | Potency [4] | outcome [5] | outcome [6] | outcome [7] | outcome [8] | outcome [9] | outcome [10] | outcome [11] | outcome [12] | outcome [13] | outcome [14] | outcome [15] | outcome [16] | outcome [18] | Potency [19] | outcome [17]

COc1ccc(NS(=O)(=O)c2ccc(N)cc2)nn1
inactive: outcome [1] | outcome [2] | outcome [3] | Potency [4] | outcome [5] | fluorescence, relative to Rose Bengal [6] 0.178% [at 18.6 µM] | fluorescence, % of fluorescein control [7] -0.0175% [at 18.6 µM] | fluorescence, % of triamterene [8] -0.19% [at 18.6 µM] | fluorescence, % of fluorescent control [9] -0.981% [at 18.6 µM] | fluorescence, % of fluorescein [10] -0.0152% [at 18.6 µM] | fluorescence, % of fluorescent control [11] 0.201% [at 18.6 µM] | activity change [12] -0.0484% [at 18.6 µM] | fluorescence, % of fluorescent control [13] -0.041% [at 18.6 µM] | fluorescence, % of Rose Bengal [14] -0.359% [at 18.6 µM] | fluorescence, % of fluorescent control [15] -0.109% [at 18.6 µM] | fluorescence, % of fluorescein control [16] -0.0862% [at 18.6 µM] | fluorescence, % of fluorescent control [18] 0.0805% [at 18.6 µM] | Potency [19] | outcome [17]

NS(=O)(=O)c1cc2c(cc1Cl)NC(C(Cl)Cl)NS2(=O)=O (stereo unspecified)
inactive: outcome [1] | outcome [2] | outcome [3] | Potency [4] | fluorescence, relative to Rose Bengal [6] 0.314% [at 18.6 µM] | fluorescence, % of fluorescein control [7] 0.136% [at 18.6 µM] | fluorescence, % of triamterene [8] -0.178% [at 18.6 µM] | fluorescence, % of fluorescent control [9] -0.0605% [at 18.6 µM] | fluorescence, % of fluorescein [10] 0.0129% [at 18.6 µM] | fluorescence, % of fluorescent control [11] -0.0271% [at 18.6 µM] | activity change [12] -0.0213% [at 18.6 µM] | fluorescence, % of fluorescent control [13] 0.0566% [at 18.6 µM] | fluorescence, % of Rose Bengal [14] -0.224% [at 18.6 µM] | fluorescence, % of fluorescent control [15] -0.0397% [at 18.6 µM] | fluorescence, % of fluorescein control [16] -0.0047% [at 18.6 µM] | fluorescence, % of fluorescent control [18] -0.0034% [at 18.6 µM]

CN(C)CCCNCCC#N
inactive: outcome [1] | outcome [2] | outcome [3] | Potency [4] | outcome [5] | outcome [6] | outcome [7] | outcome [8] | outcome [9] | outcome [10] | outcome [11] | outcome [12] | outcome [13] | outcome [14] | outcome [15] | outcome [16] | outcome [18]

Oc1ccccc1Cc1ccccc1O
inactive: outcome [1] | outcome [2] | outcome [3] | Potency [4] | outcome [6] | outcome [7] | outcome [8] | outcome [9] | outcome [10] | outcome [11] | outcome [12] | outcome [13] | outcome [14] | outcome [15] | outcome [16] | outcome [18] | Potency [19] | outcome [17]
active: Potency [20] 7.7 µM
